Measured values taken from PubChem BioAssay (Tox21).
Activity calls are given as the source filed them. The call rests on the fitted dose curve; in most records, active means well fitted curve in the direction sought with a large enough effect in the repeat runs; inconclusive means weak or mixed curves; inactive means flat fitted curve, though single readings scatter.

Assay: qHTS assay to test for compound auto fluorescence at 460 nm (blue) in HEK293 cells (AID 720678)
Settings: blue autofluorescence 405/460 nm; series mostly up to 91.3 µM
Procedure, shortened: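 After cell attachment (4-5 hr, 37C), compounds were pinned onto HEK293 monolayers in 10% dialyzed FBS medium. The blue channel (405/460 nm) was read following overnight culture. Equivalency was calculated against triamterene.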

For `CNC(=O)N(C)c1nnc(C(C)(C)C)s1`, which outcome is on record?
Its outcome is “inactive”.

For `CCN(CC)C(=O)SCc1ccc(Cl)cc1`, which outcome is on record?
The outcome was “inactive”.

Which outcome does the source give for `CCN(N=O)C(N)=O` here?
Its outcome is “inactive”.

For `Cc1ccccc1[N+](=O)[O-]`, which outcome is on record?
Its outcome is “inactive”.

Which outcome does the source give for `Nn1cnnc1` here?
The outcome was “inactive”.

With `N[C@@H](Cc1ccc(N(CCCl)CCCl)cc1)C(=O)O` as the molecule, how does the outcome read?
Its outcome is “inactive”.

For `c1nc[nH]n1`, which outcome is on record?
The outcome was “inactive”.

With `CCOP(=S)(OCC)O/N=C(\C#N)c1ccccc1` as the molecule, how does the outcome read?
Its outcome is “inactive”.

With `O=c1oc2ccccc2c(O)c1C(CC(O)c1ccc(-c2ccc(Br)cc2)cc1)c1ccccc1` (stereo unspecified) as the molecule, how does the outcome read?
Its outcome is “inactive”.

With `Nc1ccc(Cl)c(Cl)c1` as the molecule, how does the outcome read?
The outcome was “inactive”.

Which outcome does the source give for `ClC1C(Cl)C(Cl)C(Cl)C(Cl)C1Cl` (stereo unspecified) here?
The outcome was “inactive”.

With `CCCCN(CCCC)N=O` as the molecule, how does the outcome read?
Its outcome is “inactive”.

For `S=C1NCCN1`, which outcome is on record?
The outcome was “inactive”.

For `CCOC(=S)S`, which outcome is on record?
Its outcome is “inactive”.

Which outcome does the source give for `Oc1c(Cl)c(Cl)c(Cl)c(Cl)c1Cl` here?
The outcome was “inactive”.

With `O=P(Oc1ccccc1)(Oc1ccccc1)Oc1ccccc1` as the molecule, how does the outcome read?
The outcome was “inactive”.

For `CC(O)CCO` (stereo unspecified), which outcome is on record?
Its outcome is “inactive”.

For `O=P(O)(O)CCCl`, which outcome is on record?
The outcome was “inactive”.

With `c1ccc(NNc2ccccc2)cc1` as the molecule, how does the outcome read?
The outcome was “inactive”.

For `CC(C)(OOC(C)(C)c1ccccc1)c1ccccc1`, which outcome is on record?
The outcome was “inactive”.

Which outcome does the source give for `CC(C)N(C(=O)SCC(Cl)=C(Cl)Cl)C(C)C` here?
Its outcome is “inactive”.

With `O=[N+]([O-])c1cccc2ccccc12` as the molecule, how does the outcome read?
Its outcome is “inactive”.

For `COP(=S)(OC)Oc1cc(Cl)c(Cl)cc1Cl`, which outcome is on record?
Its outcome is “inactive”.

For `C=CCc1ccc2c(c1)OCO2`, which outcome is on record?
The outcome was “inactive”.

Which outcome does the source give for `C#C[C@]1(O)CC[C@H]2[C@@H]3CCC4=CC(=O)CC[C@]4(C)[C@H]3CC[C@@]21C` here?
Its outcome is “inactive”.

With `c1ccc(P(c2ccccc2)c2ccccc2)cc1` as the molecule, how does the outcome read?
Its outcome is “inactive”.

Which outcome does the source give for `Cc1cc(Cl)ccc1OCCCC(=O)O` here?
The outcome was “inactive”.

Assay: qHTS assay to test for compound auto fluorescence at 590 nm (red) in HEK293 cells (AID 720679)
Settings: red autofluorescence 540/590 nm; series mostly up to 91.3 µM
Procedure, shortened: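 Plates of HEK293 cells (10% dialyzed FBS) are treated with 23 nL compound or DMSO vehicle after a 4-5 hr attachment period, incubated overnight at 37C, and read for red fluorescence at 540/590nm.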

With `CNC(=O)N(C)c1nnc(C(C)(C)C)s1` as the molecule, how does the outcome read?
The outcome was “inactive”.

Which outcome does the source give for `CCC(C)c1cc([N+](=O)[O-])cc([N+](=O)[O-])c1O` (stereo unspecified) here?
The outcome was “inactive”.

For `COP(=O)(OC)OC`, which outcome is on record?
Its outcome is “inactive”.

With `CCN(CC)C(=O)SCc1ccc(Cl)cc1` as the molecule, how does the outcome read?
Its outcome is “inactive”.

Which outcome does the source give for `CCN(N=O)C(N)=O` here?
Its outcome is “inactive”.

Which outcome does the source give for `Cc1ccccc1[N+](=O)[O-]` here?
The outcome was “inactive”.

For `Cc1ccc(OP(=O)(Oc2ccc(C)cc2)Oc2ccc(C)cc2)cc1`, which outcome is on record?
The outcome was “inactive”.

Which outcome does the source give for `O=C(O)CC[N+](=O)[O-]` here?
The outcome was “inactive”.

With `CCCCC(CC)COC(=O)c1ccc(C(=O)OCC(CC)CCCC)c(C(=O)OCC(CC)CCCC)c1` (stereo unspecified) as the molecule, how does the outcome read?
Its outcome is “inactive”.

Which outcome does the source give for `Nn1cnnc1` here?
Its outcome is “inactive”.

With `N[C@@H](Cc1ccc(N(CCCl)CCCl)cc1)C(=O)O` as the molecule, how does the outcome read?
The outcome was “inactive”.

For `c1nc[nH]n1`, which outcome is on record?
The outcome was “inactive”.

With `CCOP(=S)(OCC)O/N=C(\C#N)c1ccccc1` as the molecule, how does the outcome read?
Its outcome is “inactive”.

For `C[C@]12CCC(=O)C[C@@H]1CC[C@@H]1[C@@H]2CC[C@]2(C)[C@@H](O)CC[C@@H]12`, which outcome is on record?
The outcome was “inactive”.

For `O=c1oc2ccccc2c(O)c1C(CC(O)c1ccc(-c2ccc(Br)cc2)cc1)c1ccccc1` (stereo unspecified), which outcome is on record?
The outcome was “inactive”.

For `Nc1ccc(Cl)c(Cl)c1`, which outcome is on record?
Its outcome is “inactive”.

Which outcome does the source give for `ClC1C(Cl)C(Cl)C(Cl)C(Cl)C1Cl` (stereo unspecified) here?
Its outcome is “inactive”.

For `CN(C)c1ccc(C(=O)c2ccc(N(C)C)cc2)cc1`, which outcome is on record?
The outcome was “inactive”.

For `CCCCN(CCCC)N=O`, which outcome is on record?
Its outcome is “inactive”.

For `O=C(Nc1ccc(Br)cc1)c1cc(Br)cc(Br)c1O`, which outcome is on record?
Its outcome is “inactive”.

For `S=C1NCCN1`, which outcome is on record?
Its outcome is “inactive”.

For `CCOC(=S)S`, which outcome is on record?
Its outcome is “inactive”.

For `Oc1c(Cl)c(Cl)c(Cl)c(Cl)c1Cl`, which outcome is on record?
Its outcome is “inactive”.

Which outcome does the source give for `O=P(Oc1ccccc1)(Oc1ccccc1)Oc1ccccc1` here?
Its outcome is “inactive”.

For `CC(O)CCO` (stereo unspecified), which outcome is on record?
The outcome was “inactive”.

For `O=P(O)(O)CCCl`, which outcome is on record?
Its outcome is “inactive”.

Which outcome does the source give for `c1ccc(NNc2ccccc2)cc1` here?
The outcome was “inactive”.

Which outcome does the source give for `CC(C)(OOC(C)(C)c1ccccc1)c1ccccc1` here?
The outcome was “inactive”.

Which outcome does the source give for `CC(C)N(C(=O)SCC(Cl)=C(Cl)Cl)C(C)C` here?
Its outcome is “inactive”.

For `O=[N+]([O-])c1ccc(O)c([N+](=O)[O-])c1`, which outcome is on record?
Its outcome is “inactive”.

With `O=[N+]([O-])c1cccc2ccccc12` as the molecule, how does the outcome read?
The outcome was “inactive”.

Which outcome does the source give for `COP(=S)(OC)Oc1cc(Cl)c(Cl)cc1Cl` here?
Its outcome is “inactive”.

With `C=CCc1ccc2c(c1)OCO2` as the molecule, how does the outcome read?
The outcome was “inactive”.

Which outcome does the source give for `CCN(CC)N=O` here?
The outcome was “inactive”.

For `C#C[C@]1(O)CC[C@H]2[C@@H]3CCC4=CC(=O)CC[C@]4(C)[C@H]3CC[C@@]21C`, which outcome is on record?
The outcome was “inactive”.

With `c1ccc(P(c2ccccc2)c2ccccc2)cc1` as the molecule, how does the outcome read?
The outcome was “inactive”.

With `Cc1cc(Cl)ccc1OCCCC(=O)O` as the molecule, how does the outcome read?
Its outcome is “inactive”.

Assay: qHTS assay to test for compound auto fluorescence at 535 nm (green) in HEK293 cells (AID 720680)
Settings: green autofluorescence 485/535 nm; series mostly up to 91.3 µM

For `CNC(=O)N(C)c1nnc(C(C)(C)C)s1`, which outcome is on record?
Its outcome is “inactive”.

For `CCC(C)c1cc([N+](=O)[O-])cc([N+](=O)[O-])c1O` (stereo unspecified), which outcome is on record?
Its outcome is “inactive”.

With `COP(=O)(OC)OC` as the molecule, how does the outcome read?
The outcome was “inactive”.

Which outcome does the source give for `CCN(CC)C(=O)SCc1ccc(Cl)cc1` here?
Its outcome is “inactive”.

With `CCN(N=O)C(N)=O` as the molecule, how does the outcome read?
Its outcome is “inactive”.

With `Cc1ccccc1[N+](=O)[O-]` as the molecule, how does the outcome read?
Its outcome is “inactive”.

Which outcome does the source give for `Cc1ccc(OP(=O)(Oc2ccc(C)cc2)Oc2ccc(C)cc2)cc1` here?
Its outcome is “inactive”.

For `O=C(O)CC[N+](=O)[O-]`, which outcome is on record?
The outcome was “inactive”.

For `CCCCC(CC)COC(=O)c1ccc(C(=O)OCC(CC)CCCC)c(C(=O)OCC(CC)CCCC)c1` (stereo unspecified), which outcome is on record?
Its outcome is “inactive”.

Which outcome does the source give for `Nn1cnnc1` here?
The outcome was “inactive”.

For `N[C@@H](Cc1ccc(N(CCCl)CCCl)cc1)C(=O)O`, which outcome is on record?
Its outcome is “inactive”.

For `c1nc[nH]n1`, which outcome is on record?
Its outcome is “inactive”.

With `CCOP(=S)(OCC)O/N=C(\C#N)c1ccccc1` as the molecule, how does the outcome read?
The outcome was “inactive”.

For `C[C@]12CCC(=O)C[C@@H]1CC[C@@H]1[C@@H]2CC[C@]2(C)[C@@H](O)CC[C@@H]12`, which outcome is on record?
The outcome was “inactive”.

With `O=c1oc2ccccc2c(O)c1C(CC(O)c1ccc(-c2ccc(Br)cc2)cc1)c1ccccc1` (stereo unspecified) as the molecule, how does the outcome read?
The outcome was “inactive”.

For `Nc1ccc(Cl)c(Cl)c1`, which outcome is on record?
The outcome was “inactive”.

For `ClC1C(Cl)C(Cl)C(Cl)C(Cl)C1Cl` (stereo unspecified), which outcome is on record?
Its outcome is “inactive”.

For `CN(C)c1ccc(C(=O)c2ccc(N(C)C)cc2)cc1`, which outcome is on record?
The outcome was “inactive”.

Which outcome does the source give for `CCCCN(CCCC)N=O` here?
Its outcome is “inactive”.

With `O=C(Nc1ccc(Br)cc1)c1cc(Br)cc(Br)c1O` as the molecule, how does the outcome read?
Its outcome is “inactive”.

For `S=C1NCCN1`, which outcome is on record?
The outcome was “inactive”.

Which outcome does the source give for `CCOC(=S)S` here?
Its outcome is “inactive”.

For `Oc1c(Cl)c(Cl)c(Cl)c(Cl)c1Cl`, which outcome is on record?
The outcome was “inactive”.

Which outcome does the source give for `O=P(Oc1ccccc1)(Oc1ccccc1)Oc1ccccc1` here?
Its outcome is “inactive”.

Which outcome does the source give for `CC(O)CCO` (stereo unspecified) here?
The outcome was “inactive”.

With `O=P(O)(O)CCCl` as the molecule, how does the outcome read?
The outcome was “inactive”.

With `c1ccc(NNc2ccccc2)cc1` as the molecule, how does the outcome read?
The outcome was “inactive”.

Which outcome does the source give for `CC(C)(OOC(C)(C)c1ccccc1)c1ccccc1` here?
The outcome was “inactive”.

For `CC(C)N(C(=O)SCC(Cl)=C(Cl)Cl)C(C)C`, which outcome is on record?
The outcome was “inactive”.

For `O=[N+]([O-])c1ccc(O)c([N+](=O)[O-])c1`, which outcome is on record?
The outcome was “inactive”.

For `O=[N+]([O-])c1cccc2ccccc12`, which outcome is on record?
The outcome was “inactive”.

With `COP(=S)(OC)Oc1cc(Cl)c(Cl)cc1Cl` as the molecule, how does the outcome read?
Its outcome is “inactive”.

For `C=CCc1ccc2c(c1)OCO2`, which outcome is on record?
Its outcome is “inactive”.

Which outcome does the source give for `CCN(CC)N=O` here?
Its outcome is “inactive”.

Which outcome does the source give for `C#C[C@]1(O)CC[C@H]2[C@@H]3CCC4=CC(=O)CC[C@]4(C)[C@H]3CC[C@@]21C` here?
Its outcome is “inactive”.

With `c1ccc(P(c2ccccc2)c2ccccc2)cc1` as the molecule, how does the outcome read?
The outcome was “inactive”.

Which outcome does the source give for `Cc1cc(Cl)ccc1OCCCC(=O)O` here?
The outcome was “inactive”.
